Screening data (PubChem)
Mtb bLac sens: beta-lactam sensitization of Mtb H37Rv, H37Rv | AID 434955, 2010 | 330,000 tested, 0.27% active | inhibition, % at 25 µM | M. tuberculosis H37Rv growth with meropenem, percent inhibition; call rule not given here;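 also: growth measured after seven days incubation then overnight dye step; 0% = bacteria only wells and 100% = bacteria with antibiotic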
Mtb FBA inh: Mtb FBA enzyme inhibitors, primary screen, biochemical, fluorescence, strain H37Rv; Fructose-bisphosphate aldolase (Mycobacterium tuberculosis (strain ATCC 25618 / H37Rv)), …; purified M. tuberculosis FBA, fluorescence read-out; inhibition, % at 1 µM; 360,000 tested, 2.3% active; AID 588726, 2011; in the data active = inhibition above about 27%;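 also: 0% = vehicle and 100% = reference inhibitor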
CCHFV vOTU inh: CCHFV vOTU protease inhibitors, primary screen, biochemical, Pep-AMC substrate, fluorescence. Crimean-Congo hemorrhagic fever virus L polyprotein viral ovarian tumor (vOTU) protease …. inhibition, % at 11.5 µM. 370,000 tested, 0.55% active. AID 651958, 2012; also: 0% = vehicle wells with enzyme and 100% = no enzyme wells
GDH-TPI inh: GDH-TPI coupling enzyme inhibitors, primary screen, artefact control for M. tuberculosis FBA inhibitor project, biochemical, absorbance, full deck; GDH-TPI coupled enzyme counterscreen, NADH absorbance; inhibition, % at 4.8 µM; 360,000 tested, 1.2% active; AID 588335, 2011;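 also: 0% = DMSO wells and 100% = wells lacking the enzyme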
RecA splice inh: Mtb RecA intein splicing inhibitors, primary screen, biochemical, fluorescence, HTS; cell-free RecA intein splicing; 290,000 tested, 0.75% active; inhibition, % (test concentration not listed); AID 2221, 2009; in the data active = inhibition above about 30%; inconclusive = no clear call, values can overlap the other calls;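 also: 0% = vehicle wells and 100% = reference inhibitor control wells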
Target sequence (P9WHJ3 whole entry, looked up, canonical isoform): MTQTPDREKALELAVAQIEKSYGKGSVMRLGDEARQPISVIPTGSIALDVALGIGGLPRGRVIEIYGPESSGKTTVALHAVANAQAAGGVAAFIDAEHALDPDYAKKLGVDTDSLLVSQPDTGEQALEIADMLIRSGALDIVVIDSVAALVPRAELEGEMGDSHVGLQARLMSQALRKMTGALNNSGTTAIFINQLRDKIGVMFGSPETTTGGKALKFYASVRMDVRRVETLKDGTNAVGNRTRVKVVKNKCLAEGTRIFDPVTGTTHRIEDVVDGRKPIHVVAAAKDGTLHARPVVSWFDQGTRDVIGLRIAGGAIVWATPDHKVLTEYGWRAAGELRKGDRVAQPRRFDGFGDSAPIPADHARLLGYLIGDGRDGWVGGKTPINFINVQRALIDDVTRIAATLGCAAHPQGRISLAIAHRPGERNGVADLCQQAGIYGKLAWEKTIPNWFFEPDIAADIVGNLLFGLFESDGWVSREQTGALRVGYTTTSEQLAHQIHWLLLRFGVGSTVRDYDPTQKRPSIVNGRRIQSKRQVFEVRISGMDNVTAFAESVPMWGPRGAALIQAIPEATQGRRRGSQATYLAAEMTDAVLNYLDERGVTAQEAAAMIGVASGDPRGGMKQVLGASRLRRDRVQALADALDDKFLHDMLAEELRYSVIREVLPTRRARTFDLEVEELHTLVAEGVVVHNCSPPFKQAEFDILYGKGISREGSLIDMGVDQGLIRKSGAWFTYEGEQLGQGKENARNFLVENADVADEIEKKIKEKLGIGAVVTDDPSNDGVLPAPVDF
* marks the source's active call; other numbers are inactive results; ? = inconclusive; . = no result given; + = active, no number. In the library only some 4.2% were active in any assay of this set; here they are far more common. Rule as the data show it, unless noted: active = inhibition above about 30%; inactive = the rest.

SMILES | Mtb bLac sens | Mtb FBA inh | CCHFV vOTU inh | GDH-TPI inh | RecA splice inh
Cc1ccc(NC(=O)Nc2ccc3c(c2)[C@]2(CC(=O)N(CC(C)C)C2c2ccccc2)C(=O)N3C)cc1Cl (some centres not stated) | . | . | 1 | . | .
C=CCNC(=O)NCC1CCN(Cc2ccc(OC)cc2)CC1 | . | . | -3 | . | .
c1ccc2c(c1)C1=NCCN1c1ccccc1-2 | . | 73* | -34 | 8 | .
CC(=O)NC1C(=O)N(CCN2CCOCC2)c2ccc(Cl)cc21 (configuration not stated) | 3 | 0 | -7 | -8 | 46*
COC(=O)Cc1cc(=O)oc2cc(OC)ccc12 | -5 | 119* | -70 | 15 | -1
CSc1ccccc1-c1cnc2cccnn12 | . | 4 | -14 | 8 | .
COc1ccc(/C=C/c2c(-c3ccc(OC)cc3)oc3ccc(-c4ccc(OC)cc4)cc23)cc1 | 7 | 7 | -8 | 7 | -37
C=CCn1c(SCc2cccc(C(F)(F)F)c2)nnc1-c1ccc(OC)cc1 | . | . | 17 | . | .
COc1cc(NS(=O)(=O)c2ccc(N/C=C(\C#N)c3nc4cc(Cl)ccc4o3)cc2)nc(OC)n1 | 10 | 5 | -6 | 53* | 21
O=c1c2ccccc2nnn1CSc1ccc2c(c1)OCCO2 | -4 | 152* | 3 | 3 | -1
COc1ccc(C2CC(c3ccccc3)=NN2c2ccccc2)c(C(=O)O)c1OC (configuration not stated) | 8 | 197* | -33 | 5 | -17
Cc1ccc(N(CC(=O)Nc2ccc(-c3nc4ccc(C)cc4s3)cc2)S(C)(=O)=O)cc1 | 9 | 18 | -9 | 38* | -2
CCCCn1c2nc3ccccc3nc2c2c(=O)n(C(C)CC)cnc21 (configuration not stated) | -6 | 13 | -9 | 14 | 1
Cc1cc(=O)oc2cc3c(cc12)OCO3 | -3 | + | -249 | 20 | -5
NC(=O)C1CCN(C(=O)c2cc(-c3ccc(Cl)s3)nc3ccccc23)CC1 | 2 | 127* | -101 | 34* | .
Cc1cc(C)c(NC(=O)Cn2nnc(C(=O)NCc3ccco3)c2N)c(C)c1 | -5 | 7 | 0 | 33* | -4
Nn1c(SCC(=O)Nc2ccccc2-c2ccccc2)nnc1-c1cc(-c2ccc(F)cc2)n[nH]1 | . | . | 3 | . | .
N#Cc1nc(-c2cccs2)oc1N1CCN(c2ccccc2)CC1 | -4 | 13 | 5 | 17 | 5
CSc1ccc(/C=N/n2c(C)cc(C)cc2=O)cc1 | 3 | 0 | -1 | 33* | -2
COCc1cc(N2CCN(C(=O)OC(C)(C)C)C[C@@H]2C)ccc1Br | . | . | 10 | . | .
Oc1ccc(/C=N/NC(=S)Nc2cccnc2)c(O)c1O | . | -9 | 13 | 37* | -3
CCOC(=O)CC[C@@H]1CC[C@]2(CCCN(C(=O)C3CCCCC3)C2)O1 | . | . | 4 | . | .
O=C(COc1ccccc1)Nc1ccc2c(c1)C(=O)N(CC1CCCO1)C2=O (configuration not stated) | -3 | 0 | 15 | 12 | 1
CC(=O)Oc1ccc(/C=N/NC2=NS(=O)(=O)c3ccccc32)cc1 | 12 | -1 | 5 | 35* | -3
CCC(=O)N1N=C(c2ccc(NS(=O)(=O)CC)cc2)CC1c1ccc(C)cc1 (configuration not stated) | 7 | + | -121 | 5 | 3
SMILES | Mtb bLac sens | Mtb FBA inh | CCHFV vOTU inh | GDH-TPI inh | RecA splice inh
CCOC(=O)C1=NOC(C(C)=O)(C(=O)NC2CCCC2)C1 (configuration not stated) | . | . | -6 | . | .
CCCOc1ccc2[nH]c(C(=O)N/N=C/c3cc(OC)c(OC)c(OC)c3)cc2c1 | 8 | 4 | -2 | 30 | 0
COc1cc(C2NC(C(=O)O)Cc3c2[nH]c2ccccc32)cc(OC)c1OC (configuration not stated) | 2 | 9 | -3 | 18 | -1
Cc1cc(=O)oc2cc(NS(=O)(=O)c3ccc(F)cc3)ccc12 | -1 | . | -342 | 52* | -49
CC(C)CC(=O)Nc1ccc(-c2cn3ccsc3n2)cc1 | 1 | 3 | -6 | 8 | .
ClCCN(CCCl)c1ccc(C=Cc2ccncn2)cc1 | . | 0 | -5 | 12 | .
CCOc1ccc(CCN2C(=S)N([C@@H](CC(C)C)CN3CCCC3CN3C(=S)NC[C@@H]3Cc3ccc(O)cc3)C[C@@H]2Cc2ccccc2)cc1 (some centres not stated) | . | 5 | 20 | 38* | .
Cc1occc1C(=O)NC(C)C1CCCO1 (configuration not stated) | -1 | 33* | -5 | -6 | 0
COCc1cc(C)nc(OCC(=O)N/N=C/c2ccc(O)cc2O)c1C#N | -1 | 2 | 6 | 35* | -3
O=C(c1cc(C2CC2)on1)N(C1CCCCC1)C1CCCCC1 | . | . | 15 | . | .
N#C/C(=C\c1ccc[nH]1)C(=O)Nc1ccccc1F | 1 | -1 | 15 | 5 | -1
CSc1nc(SCC(=O)O)c2c3c(sc2n1)COC(C)(C)C3 | -14 | 5 | 8 | 14 | -1
COc1ccc2nc(COC(=O)c3ccco3)c(C(C)=O)[n+]([O-])c2c1 | 22 | 7 | 7 | 5 | -1
Cn1c(=O)c2cc(NC(=S)NCc3ccccc3F)ccc2n1Cc1cccc(C(F)(F)F)c1 | . | 21 | -21 | 6 | .
Cc1ccc(NC(=O)CSc2nc(C)cc(=O)[nH]2)c(C)c1 | . | . | -6 | . | .
C=CCNC(=O)c1cc2c(=O)n3ccccc3nc2s1 | 4 | + | -295 | 12 | -159
CCCC(NC(=O)CCl)c1ccccc1 (configuration not stated) | 84 | 3 | -11 | 2 | 8
COc1ccc(C(=O)COc2ccc3ccc(=O)oc3c2)cc1 | 1 | 12 | -3 | 17 | 0
CCOc1ccc(-c2cc(C)[n+](CCc3ccc(OC)c(OC)c3)c(-c3ccc(OCC)cc3)c2)cc1 | 100 | -1 | 29 | 31* | 3
CC1(C(=O)Nc2cccc(C(F)(F)F)c2)Cc2c(-c3ccccc3)ccnc2O1 (configuration not stated) | . | -1 | 9 | 7 | .
COc1ccc(/C=N/NC2=NS(=O)(=O)c3ccccc32)cc1 | 1 | 0 | 0 | 44* | -4
CCOC(=O)C1CCN(C(=O)c2sccc2Cl)CC1 | 1 | + | 12 | 3 | -1
CC1(C)Cc2nc(NCCCO)c(C#N)cc2CO1 | -4 | 112* | -92 | 5 | -4
Cc1ccc(-c2cc(C(=O)NCc3ccco3)c3ccccc3n2)s1 | 2 | 113* | -125 | 24 | 6
CC(=O)c1ccc(N2CCN(S(=O)(=O)c3ccc4c(c3)C(Cl)(Cl)C(=O)N4)CC2)cc1 | . | 0 | 18 | 32* | .
COc1cc(OC)c2c(-c3cccc(-c4cccc(C)c4)c3)cc(=O)oc2c1 | . | 4 | 10 | 26 | .
